In the library only some 0.3% were active in any assay of this set; here they are far more common.
NPYLR7 agonist = mosquito NPYLR7 agonism; HEK293T NPYLR7/Galpha15, GCaMP6s calcium fluorescence; activation, % at 10 µM; hit rate 0.15% among 270,000; AID 1259423; in the data active = activation above about 40%;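 note: 0% = vehicle and 100% = reference agonist at the receptor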
mcGAS lum = blocks mouse cGAS activity | AID 1259399 | inhibition, % at 12.5 µM | recombinant cGAS, Kinase-Glo ATP depletion luminescence | Q8C6L5 | hit rate 0.15% among 160,000;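 note: 0% = negative control wells and 100% = reference inhibitor with no enzyme activity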
Target sequence (Q8C6L5 whole entry, looked up): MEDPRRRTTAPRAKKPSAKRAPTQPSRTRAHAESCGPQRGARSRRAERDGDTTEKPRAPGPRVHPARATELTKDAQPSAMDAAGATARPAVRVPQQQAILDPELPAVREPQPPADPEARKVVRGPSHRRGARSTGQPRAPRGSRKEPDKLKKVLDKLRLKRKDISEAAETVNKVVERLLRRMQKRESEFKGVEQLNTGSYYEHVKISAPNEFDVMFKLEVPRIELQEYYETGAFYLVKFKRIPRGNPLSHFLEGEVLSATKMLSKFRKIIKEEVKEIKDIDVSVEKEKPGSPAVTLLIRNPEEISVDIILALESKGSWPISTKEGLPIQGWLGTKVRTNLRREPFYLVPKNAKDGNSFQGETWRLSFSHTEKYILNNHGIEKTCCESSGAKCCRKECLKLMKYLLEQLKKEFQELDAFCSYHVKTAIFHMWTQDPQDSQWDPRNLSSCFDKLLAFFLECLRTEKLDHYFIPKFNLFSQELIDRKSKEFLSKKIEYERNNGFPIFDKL
hcGAS inh = human cGAS inhibition | AID 1259398 | recombinant h-cGAS, ATP depletion, Kinase-Glo luminescence | hit rate 0.081% among 290,000 | inhibition, % at 12.5 µM;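 note: 0% = vehicle reaction and 100% = reaction without DNA for no activity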
Numbers without * were called inactive; nt = not tested or not shown; ! = a repeat was not active. Cut-off read from the data, not from the text of the source, unless noted: active = inhibition above about 40%; inactive = the rest.

SMILES	NPYLR7 agonist	mcGAS lum	hcGAS inh
CCCc1[nH]n(-c2cccc(Cl)c2)c(=O)c1/C=C1\NC(=O)N(Cc2ccc(C)cc2)C1=O	-2	1	7
COc1ccc(NC(=O)C2C=CCN2)cc1NC(=O)c1ccco1 (stereo unspecified)	64*	-18	-6
CC1=NN(c2ccc(Cl)c(C(=O)O)c2)C(=O)/C1=C\c1ccc(Br)c([N+](=O)[O-])c1	4	50*	7
Cc1ccc(CN(C(=O)c2cc3cc(Cl)ccc3[nH]2)C(C)C)o1	118*	nt	-6
CCOC(=O)Cc1cnc(C)[nH]c1=O	4	-2	-3
N#CC1C(=N)SC(=N)C(C#N)C1c1cc(Br)ccc1F (stereo unspecified)	4	57*	16
O=C(Nc1cccc(-c2nnco2)c1)C1CCCCC1	86*	nt	-6
C=CCn1c(SCc2cc(=O)[nH][nH]2)nc2sc(CC)cc2c1=O	3	-8	-3
CCCCCCSC1=C(C#N)C2(CCCCC2)C(C#N)C(=O)N1 (stereo unspecified)	0	-4	-6
COc1cccc(OC)c1-c1ccc(-n2cncc2C(=O)NCCF)cc1	33	-5	-7
CC(C)c1ccc(/C=C2\Oc3c(ccc4c3CN(C3CCS(=O)(=O)C3)CO4)C2=O)cc1 (stereo unspecified)	43	-7	-7
CCN(CC)CC[n+]1c(C)cc(C=C2Sc3ccccc3N2C)cc1C	44*	nt	11
COc1ccc(/C=C2\Oc3c(ccc4c3CN(C3CC3)CO4)C2=O)cc1	3	-8	-4
COc1ccccc1-c1cc(C(=O)N2CCc3ccccc3C2)nc2cc(C(C)(C)C)nn12	-2	84*	6
Cc1ccc(C2=NN(C(=O)CN3CCCC3)C(c3ccccc3F)C2)cc1 (stereo unspecified)	-4	-6	-4
COc1ccc(Br)cc1/C=C1/SC(=S)N(CC(=O)O)C1=O	-1	nt	-1
CN1C(=S)N(c2ccc3c(c2)CCC3)C(=O)/C1=C/c1ccc(N(C)C)cc1	4	-10	-13
COc1ccc2c(c1)OCC(C=C(C#N)S(=O)(=O)c1ccc(Br)cc1)=C2	93*	nt	-6
COc1ccccc1-c1cc(C(=O)NCCN2CCCC2)n2nc(-c3ccc(Cl)cc3)cc2n1	-9	44*!	-4
Cc1ccc(-n2c(Cc3ccccc3)nnc2SCC(=O)N2CCC(C)CC2)cc1	nt	-10	-5
Oc1cc(O)c2c(c1)O[C@H](c1ccc(O)c(O)c1)[C@H](O)C2	-19	nt	19
Cc1cc(NC(=O)C(C)Oc2ccc3c(=O)c(-c4ccccc4)c(C)oc3c2)no1 (stereo unspecified)	5	nt	-8
Cc1ccccc1Cn1c(C)c(C(=O)NCc2ccccn2)sc1=O	-3	nt	-4
O=C(O[C@@H]1Cc2c(O)cc(O)cc2O[C@@H]1c1ccc(O)c(O)c1)c1cc(O)c(O)c(O)c1	-5	nt	49*
O=C1C(c2ccc(F)cc2)C(c2ccccc2)N(c2ncn[nH]2)C1O (stereo unspecified)	-4	nt	0
SMILES	NPYLR7 agonist	mcGAS lum	hcGAS inh
O=C(O)c1ccccc1N=Nc1c(O)[nH]c2ccc(F)cc12	-2	nt	34
O=c1c(O)cc([C@H]2Oc3cc(O)cc(O)c3C[C@H]2O)cc2c([C@H]3Oc4cc(O)cc(O)c4C[C@H]3O)cc(O)c(O)c12	-8	nt	27
COc1ccc(/C=C2\Oc3c(ccc4c3CN(Cc3ccncc3)CO4)C2=O)cc1OC	83*	-9	-4
CC(=O)c1c(C)[nH]c(C(=O)Cn2cc(C(F)(F)F)cc(Cl)c2=O)c1C	-2	-2	74*
CC(=O)N1CCc2c(sc(NC(=O)c3ccccc3)c2-c2nc3ccccc3s2)C1	3	nt	-2
O=C(Nc1ccc(Cl)c(F)c1)c1cnn2c(C(F)(F)F)cc(-c3ccc(Br)cc3)nc12	6	-3	-3
Cc1ccccc1CC(C)NC(=O)CN1CCCN(C(N)=O)CC1 (stereo unspecified)	1	nt	-2
COc1cccc(C(=O)Nc2n[nH]c(-c3ccc(OC)cc3OC)n2)c1	0	-5	-1
O=C(/C=C/c1ccc(O)cc1)c1ccc(O)cc1O	2	14	-10
Nc1nc2nc(C(F)(F)F)[nH]c2c(=O)[nH]1	-4	nt	33
CC1(C)C2CCC1(C)C(NC(=O)Cn1ccc(=O)c3ccccc31)C2 (stereo unspecified)	-23	nt	0
N=C1/C(=C/c2cccs2)C(=O)N=C2SC(c3ccccc3)=NN12	-1	nt	56*
CC(=O)O[C@@H]1CC[C@@]2(C)C(CC[C@]3(C)C2CC=C2C4CC(C)(C)CC[C@]4(C(=O)O)CC[C@]23C)C1(C)C (stereo partly specified)	nt	-4	-5
CCC(=O)Nc1sc2c(c1-c1nc3ccccc3s1)CCN(C(C)C)C2	36	97*	80*
Cc1cc(O)c(CN2CCOCC2)c2c1C(=O)/C(=C/c1cc3ccccc3o1)O2	28	-3	-1
Fc1cccc(F)c1Nc1ccc2c(-c3ccccc3)noc2n1	4	-4	-4

Screens deposited in PubChem by Fisher Drug Discovery Resource Center.
